{"source": "PubChem BioAssay (NCATS)", "note": "Results filed as inconclusive are left out. Values without a mark were called inactive. Calls follow the shape of the full dose curve. Potency is read from the fitted curve at half-maximal effect."}
{"experiment": "Cell Viability - HepG2 (AID 433);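 also: potency for ATP loss meaning cytotoxicity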", "conditions": "qHTS", "text": "NIH Chemical Genomics Center [NCGC]\nNIH Molecular Libraries Screening Centers Network [MLSCN]\nNational Institutes of Environmental Health Sciences [NIEHS]\nNational Toxicology Program [NTP]\nWe have developed a 1536-well cell-based assay for quantitative high throughput screening (qHTS) against a number of cell lines to determine in vitro cytotoxicity of small molecules. This particular assay uses the HepG2 cell line which is derived from hepatocellular carcinoma.\nNCGC Assay Protocol Summary:\nThe CellTiter-Glo luminescent cell viability assay (Promega) is a homogeneous method to measure the number of viable cells in culture. The end point readout of this assay is based on quantitation of intracellular ATP, an indicator of metabolic activity, using the luciferase reaction. Luciferase catalyzes the oxidation of beetle Luciferin to oxyluciferin and light in the presence of ATP. The luminescent signal is proportional to amount of ATP present.\nUsing the CellTiter-Glo luminescent cell viability assay, the amount of cellular ATP was measured in the HepG2 cell line with complete culture medium following compound treatment for 40 hours. The assay was performed in opaque white Kalypsys 1536-well plates. In the screen, tamoxifen and doxorubicin were used as positive controls. Library compounds were measured for their ability to cause acute toxicity in the cell line, as reflected by a decrease in intracellular ATP levels, in a concentration-dependent manner. Data were normalized to the controls for basal activity (DMSO only) and 100% inhibition (100 uM tamoxifen). AC50 values were determined from concentration-response data modeled with the standard Hill equation.\nqHTS protocol fo CellTiter Glo HepG2 cellular assay\n[Step] [Parameter] [Value] [Description]\n1. Reagent; 5 uL; 1500 HepG2 cells/well\n2. Time; 5 hr; 37 °C incubation\n4. Controls; 23 nL; Tamoxifen 0.34 uM to 100 uM & Doxorubicin 0.02 nM to 100 uM\n5. Time; 40 hr; 37 °C incubation\n6. Reagent; 5 uL; CellTiter Glo reagent\n7. Time; 20 min; Room Temperature\n8. Detection; Luminescence; Viewlux plate reader\nKeywords: cell viability, cytotoxicity, HepG2 cell line, luminescence, NTPHTS, NTPHTS_NCGC, NIEHS, EPA, DSSTox, MLSMR, MLSCN, NIH Roadmap, qHTS, NCGC", "units": {"Potency": "µM"}}
{"smiles": "Oc1c(Cl)c(Cl)cc(Cl)c1Cl", "Potency": "> 92"}
{"smiles": "C=CC(=O)OCCN(C)C", "Potency": "> 92"}
{"smiles": "CCOC(=O)C1OC1(C)c1ccccc1", "note": "(stereo not given)", "Potency": "> 92"}
{"smiles": "CCSC(=O)N1CCCCCC1", "Potency": "> 92"}
{"smiles": "N#CCCC#N", "Potency": "> 92"}
{"smiles": "O=[N+]([O-])c1ccccc1CCl", "Potency": "> 92"}
{"smiles": "Nc1c(Cl)cc([N+](=O)[O-])cc1Cl", "Potency": "> 92"}
{"smiles": "Cc1cc(N=Nc2ccccc2C)ccc1N", "Potency": "> 92"}
{"smiles": "O=C(O)c1cccc(Cl)c1", "Potency": "> 92"}
{"smiles": "CCCCC#N", "Potency": "> 92"}
{"smiles": "ClC(Cl)Br", "Potency": "> 92"}
{"smiles": "Nc1cc(Cl)cc(C(=O)O)c1Cl", "Potency": "> 92"}
{"smiles": "c1ccc(NNc2ccccc2)cc1", "Potency": "> 92"}
{"smiles": "ClCC(Br)CBr", "note": "(stereo not given)", "Potency": "> 92"}
{"smiles": "N#CCBr", "Potency": "> 92"}
{"smiles": "O=C(O)CCl", "Potency": "> 92"}
{"smiles": "O=[N+]([O-])c1ccc(O)c([N+](=O)[O-])c1", "Potency": "> 92"}
{"smiles": "Oc1cccc(Cl)c1Cl", "Potency": "> 92"}
{"smiles": "c1ccc(P(c2ccccc2)c2ccccc2)cc1", "Potency": "> 92"}
{"smiles": "CC(C)OS(C)(=O)=O", "Potency": "> 92"}
{"smiles": "ClCCOCCCl", "Potency": "> 92"}
{"smiles": "Nc1cc(Cl)ccc1O", "Potency": "> 92"}
{"smiles": "Cc1ccc(N)cc1C", "Potency": "> 92"}
{"smiles": "CCCCCOC(=O)c1ccccc1C(=O)OCCCCC", "Potency": "> 92"}
{"smiles": "ClC(Br)Br", "Potency": "> 92"}
{"smiles": "O=C(O)CBr", "Potency": "> 92"}
{"smiles": "CC(C#N)CCC#N", "note": "(stereo not given)", "Potency": "> 92"}
{"smiles": "CCCCC(=O)Cl", "Potency": "> 92"}
{"smiles": "Nc1ccccc1-c1ccccc1", "Potency": "> 92"}
{"smiles": "Cc1cc(C)cc(OP(=O)(Oc2cc(C)cc(C)c2)Oc2cc(C)cc(C)c2)c1", "Potency": "> 92"}
{"smiles": "C=CCOCC1CO1", "note": "(stereo not given)", "Potency": "> 92"}
{"smiles": "C=CCCC#N", "Potency": "> 92"}
{"smiles": "BrCCc1ccccc1", "Potency": "> 92"}
{"smiles": "Clc1ccc(C(Cl)(Cl)Cl)cc1Cl", "Potency": "> 92"}
{"smiles": "C/C=C/C=O", "Potency": "> 92"}
{"smiles": "COc1ccc(C=O)cc1", "Potency": "> 92"}
{"smiles": "ClCCOCOCCCl", "Potency": "> 92"}
{"smiles": "Clc1cc(Cl)c(Cl)c(Cl)c1", "Potency": "> 92"}
{"smiles": "Clc1cccc2ccccc12", "Potency": "> 92"}
{"smiles": "CNC(=O)O/N=C/C(C)(C)S(C)=O", "note": "(stereo not given)", "Potency": "> 92"}
